Potency and affinity values are given separately. Calls of active or inactive are those of the source.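 The calls were made as follows: active = viability loss with a fitted half-maximal dose at or below twice the top valid dose, in every repeat test; inconclusive = repeat tests disagree, or a flat partial loss, or a poor fit; inactive = all tests inactive, including signal rising instead of falling.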

The assay in a line: cytotoxicity in melanoma parental cells – cell-based, CellTiter-Glo, dry powder, set 6, MITF inhibitor project, dose response (AID 624429). Conditions: SK-MEL-5 viability, ATP luminescence (CellTiter-Glo), 24 h; series mostly up to 35 µM.

Regarding `NC1=C(NS(=O)(=O)c2ccc(Br)s2)C(=O)c2ccccc2C1=O`, the result was inactive.

The record behind these values is PubChem BioAssay AID624429 (Broad Institute, 2012).
